Screening results: PubChem, National Center for Advancing Translational Sciences (NCATS)
Hits are enriched below; roughly 6.7% of the tested compounds scored in any of these assays.
SW480 rerep – A quantitative high throughput screen for small molecules that induce DNA re-replication in SW480 colon adenocarcinoma cells; SW480 DNA re-replication, Hoechst DNA content imaging, 48 h; Potency, µM (series often up to 46.1 µM), for the others: at the top dose re-replication activation, most hits filed as activators; AID 624297, 2012; 340,000 tested, 1.8% active; also: % of control where 0% means no effect; nearly all actives have a fitted effect of over 55% in size
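Compounds, transferred as 23 nL by pin tool, were incubated with cells for 48 hr; DNA content per nucleus was then quantified by Hoechst staining and fluorescence plate imaging.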
KB-V1 MDR tox – qHTS assay for MDR1-selective chemotherapeutics: Primary screen using the drug-selected MDR subline cells KB-V1 | KB-V1 MDR cells viability, CellTiter-Glo, 72 h | Potency, µM (titrated, usually from 46.1 µM), usual class: cytotoxic | 400,000 tested, 3.4% active; also: % is scaled to controls: 0 for no effect and ±100 for the full control effect; nearly all actives have a fitted effect of over 60% in size
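KB-V1 cells (P-gp-expressing MDR subline of KB-3-1) in phenol-red-free DMEM with 10% FBS were exposed to library compounds over a concentration series for 72 h at 37 degrees C. Viability read by CellTiter-Glo luminescence; concentration-effect curves fitted after normalization.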
PINK1 modulator – A Quantitative High throughput Screen to Identify Chemical Modulators of PINK1 Expression | Potency, µM (highest dose often 76.6 µM), inactives show at the top dose activation (PINK1 increase), actives largely listed as activators | 410,000 tested, 0.2% active | PINK1 immunofluorescence, high-content cytometry, 24 h; active = well fitted activation curve with a large enough effect; inconclusive = small, poorly fitted or top-dose-only effect; cell line not stated here; also: % of control where 0% means no effect; nearly all actives have a fitted effect of over 65% in size
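Readout is PINK1 immunofluorescence, quantified alongside mitochondrial, cell and nuclear markers by laser-scanning microplate cytometry. Cells from a stable line were exposed to compound titrations (5 concentrations) for 24 hours, with CCCP controls.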
KB-3-1 cytotox – qHTS assay for MDR1-selective chemotherapeutics: Primary screen using the parental adenocarcinoma cell KB-3-1; AID 1347075, 2019; KB-3-1 viability, CellTiter-Glo ATP luminescence, 72 h; 400,000 tested, 1.4% active; Potency, µM (highest dose often 46.1 µM), usual class: cytotoxic; also: % is scaled to controls: 0 for no effect and ±100 for the full control effect; nearly all actives have a fitted effect of over 60% in size
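Cytotoxicity measured as CellTiter-Glo luminescence after 72 h at 37 C. Compound titrations were pinned onto drug-naive KB-3-1 parental adenocarcinoma cells grown in DMEM with 10% FBS, and normalized data fitted to concentration-response curves.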
MCF10A rerep – A quantitative high throughput screen for small molecules that induce DNA re-replication in MCF 10a normal breast cells; MCF 10A DNA re-replication, Hoechst nuclear intensity, 48 h; AID 624296, 2012; 350,000 tested, 2.9% active; Potency, µM (doses to about 46.1 µM), for the others: at the top dose activity, positive = re-replication, most hits filed as activators; also: % of control where 0% means no effect; nearly all actives have a fitted effect of over 50% in size
* hit, by the source's call; i = inactive; ? = inconclusive; · = no result given; [ ] = remark or other dose. Unless noted, calls follow the shape of the dose curve; as a rule, active = well fitted curve in the direction sought with a large enough effect; inconclusive = small, poorly fitted or top-dose-only effect, or another doubt; inactive = no such curve, though single readings can be large; an effect the other way counts as inactive or inconclusive. Potency is read from the fitted curve at half-maximal effect.

SMILES	SW480 rerep	KB-V1 MDR tox	PINK1 modulator	KB-3-1 cytotox	MCF10A rerep
COc1ccc2c(c1)c1nnc(SCCN3CCOCC3)nc1n2C	·	·	0.9%	·	·
CCCc1nc2c(=O)n(C)c(=O)nc-2n(C)n1	0.651µM*	7.31µM*	-1.3%	4.61µM*	10.3µM*
CC(C)CCNC(=O)c1cc(-c2cccnc2)nc2ccc(S(=O)(=O)N3CCC(C)CC3)cc12	·	·	-0.4%	·	·
O=C(Nc1ccc(Cl)cc1)C1CCN(S(=O)(=O)c2ccc(Br)s2)CC1	·	?	17.8µM*	?	·
COc1ccc(Cl)cc1C(=O)Nc1ccccc1N1CCN(C)CC1	14.3%	5.8µM*	0.5%	i	27.5%
CCc1ccc(Nc2cc(C)nc3nc(Cc4ccc(Cl)cc4)nn23)cc1	·	?	?	20.6µM*	·
O=C(Nc1c(C(=O)NCc2ccco2)cnn1-c1ccccc1)c1cccc(F)c1	-2.5%	9.2µM*	-2.5%	i	0.3%
COc1ccc(-c2nc3cnc(Nc4cccc(OC)c4)nc3n(C[C@H]3CCCO3)c2=O)cc1	·	·	25.1µM*	·	·
Cc1nn(-c2ccccc2)c2c1C(O)n1c(nc3ccccc31)S2 (centres undefined)	-3.0%	18.4µM*	·	i	16.4µM*
Cc1ccccc1Cn1c(=N)n(CC(=O)c2ccc([N+](=O)[O-])cc2)c2ccccc21	0.6%	18.4µM*	7.6%	?	?
Cc1cccc(NC(=O)CN2C(=O)S/C(=C\c3ccc(-c4cccc(C(=O)O)c4C)o3)C2=O)c1	?	i	-2.5%	i	23.1µM*
CCCC(=O)Nc1nnc(SCc2cc(=O)c3ccc(C)cc3[nH]2)s1	·	?	2.8%	?	·
CCOc1cccc2sc(N(Cc3cccnc3)C(=O)c3ccco3)nc12	·	i	3.0%	i	·
c1ccc(-c2ccc3c(c2)c2c4n3CCN=C4CCC2)cc1	?	10.3µM*	-3.1%[38.3 µM]	?	8.2µM*
Cn1c(=O)c2c(nc(Sc3ncccn3)n2Cc2ccccc2Cl)n(C)c1=O	-12.6%	23.1µM*	-4.2%[38.3 µM]	i	?
CNC(=O)C1CCC(Cn2c(=O)c3sccc3n(CC(=O)NCc3ccc(F)cc3)c2=O)CC1 (centres undefined)	·	i	-0.5%	i	·
OC[C@H]1O[C@@H](c2nc(-c3ccccc3Br)no2)[C@H](O)[C@@H]1O	·	?	0.9%	7.31µM*	·
Cc1ccc(C(=O)N2CC(=O)Nc3ccc(F)cc3C2c2ccccc2)cc1[N+](=O)[O-] (centres undefined)	0.7%	14.6µM*	-2.8%	i	0.9%
COc1ccc(C(=O)COc2nc(C)cc(C)c2C#N)cc1	20.0%	13µM*	0.3%[38.3 µM]	?	20.1%
CCOc1ccc(NC(=O)CC2C(=O)OCCN2CC)cc1 (centres undefined)	·	i	1.2%	i	·
CCNC(=O)C1CCCN(C(=O)c2ccco2)CC1 (centres undefined)	·	i	-0.6%	i	·
Cc1ccn(CCC(=O)NCC2Cc3cc(Cl)cc(-c4ccc5[nH]ccc5c4)c3O2)n1 (centres undefined)	·	·	2.6%	·	·
CN(C)c1ccc(NC(=S)c2ccccn2)cc1	?	?	2.2%	14.6µM*	-3.1%
Cc1onc(-c2ccccc2Cl)c1C(=O)Nc1ccc(F)c(F)c1	-26.9%	i	·	i	4.6%
CCOc1ccc(-c2cc3c(=O)n(CC(=O)NCc4ccccc4)ccn3n2)cc1	·	i	0.5%	i	·
SMILES	SW480 rerep	KB-V1 MDR tox	PINK1 modulator	KB-3-1 cytotox	MCF10A rerep
CC1CCCCC1NC(=O)c1cccc(S(=O)(=O)N2CCN(Cc3ccccc3)CC2)c1 (centres undefined)	6.0%	?	1.6%	i	9.3%
O=C(Nc1ccccc1N1CCCCC1)c1cccs1	7.1%	i	7.6%[38.3 µM]	i	20.6µM*
O=C(Nc1ccc(S(=O)(=O)N2CCOCC2)cc1)c1ccc([N+](=O)[O-])s1	i	?	-0.8%	5.17µM*	13µM*
Cc1sc(NC(=O)c2ccco2)c(C(c2cccnc2)N2CCN(CCO)CC2)c1C (centres undefined)	-22.2%	i	2.3%	i	26.0%
O=C(/C=C/c1ccc(F)cc1)NC(=S)NNC(=O)c1cnccn1	13.6%	?	0.7%	5.8µM*	3.7%
COc1ccc(C2=NN(c3nc(-c4ccccc4)c(CC(=O)O)s3)C(c3ccco3)C2)cc1 (centres undefined)	?	i	1.1%	i	20.6µM*
Cc1cccn2c(=O)c3cc(C(=O)NCc4ccco4)c(=N)n(C4CCCC4)c3nc12	1.84µM*	i	4.9%	i	2.06µM*
CN(C)c1ccc(/C=C/c2cc[n+]([O-])c3ccccc23)cc1	·	?	0.5%	i	·
Cc1ccc2[nH]c(=O)c(CN(CCCO)Cc3nnnn3Cc3ccccc3)cc2c1	·	i	0.2%	i	·
O=C(COC(=O)CSc1ccccc1)NC1CCS(=O)(=O)C1 (centres undefined)	·	i	0.5%	i	·
N#Cc1c(-c2ccc(F)cc2)c(-c2ccc(F)cc2)nn(CCO)c1=O	3.26µM*	8.2µM*	?	3.66µM*	5.8µM*
COC(=O)c1ccc(N=C2S/C(=C\c3cc(C)n(-c4cccnc4)c3C)C(=O)N2C)cc1	18.4µM*	i	0.8%	?	?
CS(=O)(=O)N1CCC(C(=O)Nc2ccc(Oc3ccccc3)cc2)CC1	16.4µM*	?	-1.1%[38.3 µM]	i	9.2µM*
COc1cc(C(=O)Nc2ccc(Oc3ncnc4sc(-c5ccccc5)cc34)cc2)cc(OC)c1OC	15.8%	?	4.3%	i	7.8%
[N-]=[N+]=NCC1OC(n2cnc3c(=O)[nH]c(N)nc32)C(O)C1O (centres undefined)	·	·	-0.2%	·	·
O=C(N/N=C/c1ccccc1O)C1CC(=O)N(c2ccc(Cl)cc2)C1 (centres undefined)	5.8µM*	i	1.3%	?	?
C#CCNC(=O)C1=C[C@H](c2cn(C(C)=O)c3ccccc23)C[C@H](OCc2ccc(CO)cc2)O1	-0.8%	i	2.5%	i	-0.9%
Cc1nc(NS(=O)(=O)c2ccccc2)sc1C(C)(C)C	-137.9%	18.4µM*	11.1%	i	-0.8%
O=C(CSc1ncn[nH]1)Nc1ccccc1-c1ccccc1	-13.6%	?	-0.2%	i	256.0%[0.0737 µM]
Cc1cc(C)n(-c2nc(NCC(C)O)c3c4c(sc3n2)COC(C)(C)C4)n1 (centres undefined)	?	i	12.5%[38.3 µM]	i	-2.0%
